Source: PubChem BioAssay AID1159580 (chemical genetic matrix, 2015)
About 2,000 (36%) of roughly 5,500 compounds were called active. Roughly 18% stayed inconclusive and do not appear here. Rule as the data show it: active = normalized growth mostly below about 0.91 (no sharp cut-off); inconclusive = no clear call, values can overlap the other calls; inactive = mostly above about 0.92. The list shows a part of the results.

Test: chemical genetic growth profiling, strain panel (AID 1159580);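 also: tested at 20 µM; growth read once vehicle control cultures reached saturation at 30 °C; 1 = growth at the plate median or of vehicle wells; lower values mean less growth of the strain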
Settings: growth OD

Measured: normalized growth

Cc1ccc(-c2cc(C(F)(F)F)nn2-c2ccc(S(N)(=O)=O)cc2)cc1
inactive: S. cerevisiae deletion strains, locus YJR075W, strain HOC1, stronger effect = lower value 1.02 | S. cerevisiae deletion strains, locus YKL009W, strain mrt4, stronger effect = lower value 0.965 | S. cerevisiae deletion strains, locus YKL068W, stronger effect = lower value 1 | S. cerevisiae deletion strains, locus YKL085W, strain MDH1 (second series), stronger effect = lower value 1 | S. cerevisiae deletion strains, locus YKL085W, strain MDH1, stronger effect = lower value 1 | S. cerevisiae deletion strains, locus YKL160W, strain elf1, stronger effect = lower value 1.03 | S. cerevisiae deletion strains, locus YKL190W, strain CNB1, stronger effect = lower value 0.999 | S. cerevisiae deletion strains, locus YKR001C, strain vps1, stronger effect = lower value 0.988 | S. cerevisiae deletion strains, locus YKR026C, strain gcn3, stronger effect = lower value 1.03 | S. cerevisiae deletion strains, locus YKR091W, strain srl3, stronger effect = lower value 1.02 | S. cerevisiae deletion strains, locus YLL001W, strain dnm1, stronger effect = lower value 1.03 | S. cerevisiae deletion strains, locus YLL026W, stronger effect = lower value 1.02 | S. cerevisiae deletion strains, locus YLL041C, strain sdh2, stronger effect = lower value 1.02 | S. cerevisiae deletion strains, locus YLR027C, strain aat2, stronger effect = lower value 1.02 | S. cerevisiae deletion strains, locus YLR039C, strain RIC1, stronger effect = lower value 0.967 | S. cerevisiae deletion strains, locus YLR058C, strain SHM2, stronger effect = lower value 0.998 | S. cerevisiae deletion strains, locus YLR102C, strain apc9, stronger effect = lower value 1.01 | S. cerevisiae deletion strains, locus YLR113W, strain HOG1, stronger effect = lower value 0.984 | S. cerevisiae deletion strains, locus YLR221C, strain rsa3, stronger effect = lower value 1.03 | S. cerevisiae deletion strains, locus YLR258W, strain gsy2, stronger effect = lower value 1.02 | S. cerevisiae deletion strains, locus YLR262C, strain YPT6 (second series), stronger effect = lower value 1.01 | S. cerevisiae deletion strains, locus YLR262C, strain YPT6, stronger effect = lower value 0.939 | S. cerevisiae deletion strains, locus YLR268W, strain sec22, stronger effect = lower value 1.08 | S. cerevisiae deletion strains, locus YLR320W, strain mms22, stronger effect = lower value 1.04 | S. cerevisiae deletion strains, locus YLR330W, strain CHS5, stronger effect = lower value 1 | S. cerevisiae deletion strains, locus YLR342W, strain FKS1 (second series), stronger effect = lower value 1.04 | S. cerevisiae deletion strains, locus YLR342W, strain FKS1, stronger effect = lower value 1.03 | S. cerevisiae deletion strains, locus YLR357W, strain rsc2, stronger effect = lower value 1.09 | S. cerevisiae deletion strains, locus YLR370C, strain arc18, stronger effect = lower value 1.03 | S. cerevisiae deletion strains, locus YLR371W, strain rom2, stronger effect = lower value 1.02 | S. cerevisiae deletion strains, locus YLR384C, strain iki3, stronger effect = lower value 1.02 | S. cerevisiae deletion strains, locus YLR418C, strain cdc73, stronger effect = lower value 1.01 | S. cerevisiae deletion strains, locus YML016C, strain PPZ1, stronger effect = lower value 0.989 | S. cerevisiae deletion strains, locus YML032C, strain rad52, stronger effect = lower value 1.05 | S. cerevisiae deletion strains, locus YML120C, strain ndi1, stronger effect = lower value 1.03 | S. cerevisiae deletion strains, locus YML124C, strain tub3, stronger effect = lower value 1.01 | S. cerevisiae deletion strains, locus YMR058W, strain fet3, stronger effect = lower value 1.03 | S. cerevisiae deletion strains, locus YMR078C, strain ctf18, stronger effect = lower value 1.02 | S. cerevisiae deletion strains, locus YMR125W, strain sto1, stronger effect = lower value 1.03 | S. cerevisiae deletion strains, locus YMR129W, stronger effect = lower value 1.02 | S. cerevisiae deletion strains, locus YMR205C, strain PFK2, stronger effect = lower value 1.04 | S. cerevisiae deletion strains, locus YMR223W, strain ubp8, stronger effect = lower value 0.999 | S. cerevisiae deletion strains, locus YMR231W, strain pep5, stronger effect = lower value 1.03 | S. cerevisiae deletion strains, locus YMR263W, strain SAP30, stronger effect = lower value 1.01 | S. cerevisiae deletion strains, locus YMR307W, strain GAS1, stronger effect = lower value 0.959 | S. cerevisiae deletion strains, locus YNL067W, strain RPL9B, stronger effect = lower value 1.02 | S. cerevisiae deletion strains, locus YNL071W, strain lat1, stronger effect = lower value 1.02 | S. cerevisiae deletion strains, locus YNL128W, strain TEP1, stronger effect = lower value 1.02 | S. cerevisiae deletion strains, locus YNL153C, strain GIM3, stronger effect = lower value 1.03 | S. cerevisiae deletion strains, locus YNL183C, strain NPR1, stronger effect = lower value 0.954 | S. cerevisiae deletion strains, locus YNL209W, strain ssb2, stronger effect = lower value 1.02 | S. cerevisiae deletion strains, locus YNL233W, strain BNI4, stronger effect = lower value 1.02 | S. cerevisiae deletion strains, locus YNL248C, strain rpa49, stronger effect = lower value 1.03 | S. cerevisiae deletion strains, locus YNL250W, strain rad50, stronger effect = lower value 1.02 | S. cerevisiae deletion strains, locus YNL271C, strain bni1, stronger effect = lower value 1.01 | S. cerevisiae deletion strains, locus YNL298W, strain CLA4, stronger effect = lower value 0.992 | S. cerevisiae deletion strains, locus YNL307C, strain MCK1, stronger effect = lower value 1 | S. cerevisiae deletion strains, locus YNL322C, strain KRE1 (second series), stronger effect = lower value 1.03 | S. cerevisiae deletion strains, locus YNL322C, strain KRE1, stronger effect = lower value 0.997 | S. cerevisiae deletion strains, locus YNR049C, strain mso1, stronger effect = lower value 1.03 | S. cerevisiae deletion strains, locus YNR052C, strain pop2, stronger effect = lower value 1.01 | S. cerevisiae deletion strains, locus YOL006C, strain TOP1, stronger effect = lower value 1 | S. cerevisiae deletion strains, locus YOL012C, strain htz1 0.962 | S. cerevisiae deletion strains, locus YOL147C, strain pex11, stronger effect = lower value 1.01 | S. cerevisiae deletion strains, locus YOR001W, strain rrp6, stronger effect = lower value 1.03 | S. cerevisiae deletion strains, locus YOR061W, strain CKA2, stronger effect = lower value 0.998 | S. cerevisiae deletion strains, locus YOR069W, strain VPS5, stronger effect = lower value 0.996 | S. cerevisiae deletion strains, locus YOR070C, strain gyp1, stronger effect = lower value 1.02 | S. cerevisiae deletion strains, locus YOR080W, strain dia2, stronger effect = lower value 1.05 | S. cerevisiae deletion strains, locus YOR083W, strain WHI5, stronger effect = lower value 1.02 | S. cerevisiae deletion strains, locus YOR106W, strain vam3, stronger effect = lower value 1.04 | S. cerevisiae deletion strains, locus YOR136W, strain idh2, stronger effect = lower value 1.01 | S. cerevisiae deletion strains, locus YOR144C, strain elg1, stronger effect = lower value 1.01 | S. cerevisiae deletion strains, locus YOR184W, strain ser1, stronger effect = lower value 1.01 | S. cerevisiae deletion strains, locus YOR231W, strain MKK1, stronger effect = lower value 0.968 | S. cerevisiae deletion strains, locus YOR265W, strain rbl2, stronger effect = lower value 1.01 | S. cerevisiae deletion strains, locus YOR270C, strain vph1, stronger effect = lower value 1.07 | S. cerevisiae deletion strains, locus YOR290C, strain snf2, stronger effect = lower value 1.03 | S. cerevisiae deletion strains, locus YOR316C, strain cot1, stronger effect = lower value 1.01 | S. cerevisiae deletion strains, locus YPL051W, strain arl3, stronger effect = lower value 1.02 | S. cerevisiae deletion strains, locus YPL055C, strain LGE1, stronger effect = lower value 0.986 | S. cerevisiae deletion strains, locus YPL078C, strain atp4, stronger effect = lower value 1.02 | S. cerevisiae deletion strains, locus YPL106C, strain sse1, stronger effect = lower value 1.04 | S. cerevisiae deletion strains, locus YPL240C, strain hsp82, stronger effect = lower value 1.02 | S. cerevisiae deletion strains, locus YPL241C, strain CIN2, stronger effect = lower value 0.995 | S. cerevisiae deletion strains, locus YPL256C, strain CLN2, stronger effect = lower value 0.96 | S. cerevisiae deletion strains, locus YPR119W, strain clb2, stronger effect = lower value 1.01 | S. cerevisiae deletion strains, locus YPR141C, strain kar3, stronger effect = lower value 1 | S. cerevisiae deletion strains, locus YPR163C, strain tif3, stronger effect = lower value 1.02 | S. cerevisiae deletion strains, locus YPR167C, strain met16, stronger effect = lower value 1.01 | S. cerevisiae deletion strains, strain wtn01, stronger effect = lower value 1.03 | S. cerevisiae strains, strain wild type, stronger effect = lower value 0.996
